Bioassay records: PubChem, National Center for Advancing Translational Sciences (NCATS)
This is a sample that favours compounds with a hit; in the whole collection about 4% have one here.
TRHR enhancer = TRH receptor (human) allosteric enhancement; enhancement, % at 2 µM; actives 0.66% (n = 360,000); TRHR cells, fluo-8 calcium fluorescence, EC20 TRH enhancement; in the data active = enhancement above about 30%; also: 0% is about no effect
Target sequence (P34981 whole entry, looked up): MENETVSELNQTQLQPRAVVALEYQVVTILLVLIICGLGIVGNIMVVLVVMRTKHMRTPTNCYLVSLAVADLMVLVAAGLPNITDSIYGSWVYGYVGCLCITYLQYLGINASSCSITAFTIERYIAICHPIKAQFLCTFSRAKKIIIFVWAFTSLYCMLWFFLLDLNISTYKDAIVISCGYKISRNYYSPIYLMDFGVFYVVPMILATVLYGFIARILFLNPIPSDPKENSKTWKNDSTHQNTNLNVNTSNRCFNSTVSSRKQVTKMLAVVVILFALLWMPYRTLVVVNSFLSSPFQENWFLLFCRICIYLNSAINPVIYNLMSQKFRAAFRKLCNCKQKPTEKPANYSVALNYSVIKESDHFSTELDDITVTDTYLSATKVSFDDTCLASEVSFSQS
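Enhancer read-out: after compound pinning and an initial kinetic agonist-mode read, an EC20 of TRH (10 nM final) was injected and fluo-8 calcium signal (Ex 480/Em 530) followed at 1 s/cycle for 100 cycles in TRHR-expressing cells.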
D1 agonist = agonists of human D1 dopamine receptor; P21728; HEK293 T-REx D1 cells, calcium flux, agonist mode; activation, % at 2 µM; actives 1% (n = 360,000); AID 504660; also: 0% is about no effect
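Agonism was scored from calcium flux recorded over 180 s (1 read/s) after pintool compound addition, following a 10-cycle baseline. Cells were inducible force-coupled HEK293 TREx D1, plated overnight at 30 C and loaded with no-wash calcium dye.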
D1 antag = blocks dopamine activation of the human D1 receptor; AID 504652; actives 3.2% (n = 360,000); HEK293 TREx D1 cells, calcium flux, dopamine EC80; active compounds read low; activity change, negative = inhibition, % at 10 µM; in the data active = activity change below about -30%; also: % is scaled to controls: 0 for no effect and ±100 for the full control effect
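Antagonism measured as reduced calcium response to an EC80 dopamine addition following 180 s compound pre-read; cells were inducible HEK293 Trex D1 plated overnight at 30 C, read kinetically at 1 cycle/sec.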
TRHR agonist = activates the human TRH receptor. AID 493084. activation, % at 2 µM. TRHR cells, calcium flux fluo-8, FDSS agonist mode. actives 0.18% (n = 360,000); also: 0% is about no effect
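TRHR-expressing cells loaded with fluo-8 calcium dye; 23 nL library compound pin-transferred, kinetic FDSS fluorescence (Ex 480/Em 530) recorded about 180 s for agonist-induced calcium release, before a 10 nM TRH EC20 addition for potentiator mode.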
GRP78 ERSR act = induces the endoplasmic reticulum stress response in human glioma cells | U87-MG GRP78 promoter luciferase reporter, 16 h | Potency, µM, for the others: at the highest dose activation, actives largely listed as activators | actives 0.02% (n = 420,000) | AID 602332; active = well fitted activation curve with a large enough effect; also: potency is read from the fitted curve at half-maximal effect; series mostly up to about 76 µM; % of control where 0% means no effect; nearly all actives have a fitted effect of over 35% in size
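Stably transfected U87-MG glioma cells carrying a GRP78-based luciferase sensor; 16 h compound incubation. Luminescence end-point read 10 min after Bright-Glo addition at room temperature.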
D1 potentiator = enhances dopamine response at the human D1 receptor; P21728; potentiation, % at 10 µM; actives 0.036% (n = 360,000); AID 504651; HEK293 TREx D1 cells, calcium flux, dopamine EC20 potentiation; in the data active = potentiation above about 30%; also: 0% is about no effect
The depositor's hits bear a star; u = inconclusive; x = no result shown. Rule as the data show it, unless noted: active = activation above about 30%; inactive = the rest.

SMILES	TRHR enhancer	D1 agonist	D1 antag	TRHR agonist	GRP78 ERSR act	D1 potentiator
COc1ccc(NC(=O)CN2C(=O)CC(C)(C)S(=O)(=O)c3ccccc32)cc1	-2.3	0.9	-33.1*	-0.2	0.4%	-8.5
O=C(CCSCc1ccc(Cl)cc1)NCc1ccc(F)cc1Cl	0.8	9.8	-32.8*	0.5	-3.3%	-3.0
CCC(C)(C)c1ccc(OCCCC[n+]2cccc(C)c2)c(C(C)(C)CC)c1	0.7	169.1*	-14.8	0.7	-15.2%	-7.2
COc1ccc(-c2cc3c(=O)n(CC(=O)NCCCN4CCC(N5CCCCC5)CC4)nc(C)n3n2)cc1	4.0	1.7	20.1	0.9	4.3%	1.5
CCCCOc1ccc(Br)cc1CSC(=N)N	3.8	61.8*	-3.7	2.0	-2.1%	-5.3
Nc1cc(-c2ccccc2)nn1S(=O)(=O)c1ccc(F)cc1	-8.1	10.3	-29.5	-0.5	-1.5%	x
O=c1c2cc3c(cc2[nH]c(=S)n1C1CCN(Cc2ccccc2)CC1)OCO3	6.3	3.0	-31.8*	-1.9	-2.2%	-9.2
CN(C)c1ccc(/C=N/NC(=O)CN(c2ccccc2Cl)S(C)(=O)=O)cc1Br	2.5	0.0	2.7	-0.6	-4.9%	-10.1
COCCOC1CCN(C(=O)c2cc(COc3ccc(-n4cncn4)cc3)on2)CC1	14.2	5.3	-4.3	-0.3	-3.8%	2.0
COc1ccccc1NS(=O)(=O)c1cc([N+](=O)[O-])ccc1N/N=C/c1sc(N2CCOCC2)nc1-c1ccccc1	2.2	33.4*	-9.3	9.5	-3.3%	0.2
C(=N\N1CCN(Cc2ccccc2)CC1)/c1ccccc1	3.9	0.2	-3.7	-0.1	10.7%	-3.6
Cc1nc2scc(C)n2c(=O)c1S(=O)(=O)Nc1ccc(N2CCOCC2)c(Cl)c1	2.2	12.1	-9.0	2.1	-5.0%	-7.0
O=C(CN1CCN(Cc2ccccc2Cl)C1=O)NCc1cccnc1	-0.9	1.1	-2.5	0.0	-2.1%	-1.9
CC(C)(CCl)C(=O)Nc1ccc(OC(F)(F)F)cc1	-4.6	8.7	-10.6	-0.1	1.5%	-5.0
CN(C)c1ccc(C2Nc3ccccc3C(=O)N2CCN2CCNC2=O)cc1 (configuration not stated)	5.9	2.2	6.9	-1.5	-2.3%	0.4
CCn1c(=O)c2ccccc2n2c(SCC(=O)N3CCCc4ccccc43)nnc12	-3.7	1.6	-3.0	0.0	-3.7%	-0.2
CN1C(=O)c2ccccc2Sc2ccc(NC(=O)Nc3ccccc3F)cc21	-4.2	0.5	4.1	-0.6	-3.5%	4.0
COc1ccc(C2CCCN2C(=S)Nc2ccccc2C)cc1OC (configuration not stated)	0.0	5.1	-7.8	-0.5	1.1%	-14.3
O=C1C(SCCO)=C(SCCO)C(=O)c2ccccc21	-0.5	2.3	-32.2*	2.4	-13.1%	-5.7
Cc1c(NS(=O)(=O)c2cccc3nsnc23)c(=O)n(-c2ccccc2)n1C	-0.6	1.0	-89.6*	0.5	-4.0%	-2.8
Cn1nnnc1SCCCNCc1cccc(OCc2ccccc2F)c1	-3.1	45.1*	-3.7	1.4	-2.8%	-0.8
CCCc1cc(=O)oc2c(C)c(OCC(=O)c3ccc(N4CCCC4)cc3)ccc12	14.2	1.3	-19.4	0.3	-3.4%	-4.0
Cc1c(N/C(=N/S(=O)(=O)c2ccc(Cl)cc2)c2ccccc2)c(=O)n(-c2ccccc2)n1C	-24.0	2.2	-62.5*	0.4	x	-1.8
COc1ccc([N+](=O)[O-])cc1C(=O)C(=O)c1ccccc1	32.7*	1.6	-9.8	-0.7	-1.4%	-1.4
O=C(COC(=O)Cc1ccccc1F)Nc1ccc2c(c1)OCO2	-6.3	4.8	-37.1*	-0.8	3.6%	-4.0
SMILES	TRHR enhancer	D1 agonist	D1 antag	TRHR agonist	GRP78 ERSR act	D1 potentiator
CCOc1ccc(NC(=O)c2cn(-c3ccc(OCC)cc3)c(=O)c3cc(OC)c(OC)cc23)cc1	-0.5	4.3	-2.6	0.6	-5.2%	-18.1
Nc1cccnc1Oc1ccccc1F	2.4	2.2	27.9	0.7	-2.3%	1.3
C[C@@H](C(=O)Nc1nc2ccc(F)cc2s1)N1C(=O)C2CC=CCC2C1=O (some centres not stated)	0.6	0.5	-45.0*	-1.0	7.9%	0.5
COc1ccccc1NC(=O)c1nnn(Cc2ccccc2)c1NC(=O)C(F)(F)F	-1.8	1.5	-1.2	-0.1	-1.9%	7.8
Cc1ccc(C(C)C)c(OCCn2c(=O)oc3ccccc32)c1	2.6	37.3*	2.9	-2.6	-5.4%	-4.1
Cc1ccccc1N/C(=N/S(=O)(=O)c1cc(F)ccc1F)c1ccccc1	-7.6	2.5	-31.0*	-0.4	u	-11.2
N#C/C(=C\c1ccc([N+](=O)[O-])cc1)c1nc(C2CC2)cs1	-9.5	13.2	11.3	1.9	-1.1%	-1.6
Cc1ccc(/C=C/C(=O)c2c(C)nc3ccccn23)cc1	-5.9	-0.6	-71.5*	-2.3	0.2%	-1.2
CC(C)(C)CN1CCNC(=O)C1CC(=O)NCCc1ccccc1F (configuration not stated)	31.2*	3.2	-1.6	1.3	3.1%	-8.0
CC1CCCCN1CCCNC(=O)c1ccc2nc(N3CCCCC3)sc2c1 (configuration not stated)	1.4	0.6	0.4	0.6	-1.3%	4.5
COc1ccc(/C=N/NC(=O)c2ccc(-n3cnnn3)cc2)cc1	10.6	1.0	-64.6*	0.3	-1.5%	12.1
c1ccc(CN(Cc2ccccc2)c2c3c(nc4ncnn24)CCC3)cc1	-4.0	3.0	-5.3	-1.2	3.5%	-0.9
COc1ccc(CN2C(=O)[C@@H]3C(c4ccc(F)cc4)=NO[C@@H]3C2=O)cc1	-2.2	5.1	-37.4*	0.8	-3.2%	-9.2
Cc1ccc(C(=O)N2C3=C(CCCC3)C(=O)NC23CCCCC3)cc1	3.3	-0.7	12.8	-0.4	4.4%	-0.7
Cc1ccc2c(c1)N(C(=O)CCC(=O)N1CCN(c3ccccc3)CC1)CCO2	-4.9	1.8	-49.9*	-0.2	-1.6%	-11.1
CCOc1ccc(S(=O)(=O)Nc2nc3ccccc3nc2N2CCN(C)CC2)cc1	-3.2	3.6	-6.9	0.2	-4.3%	-0.2
CCCS(=O)(=O)N1CCCC(C(=O)NCc2ccc(C)cc2)C1 (configuration not stated)	-5.0	0.0	-26.4	0.3	-5.7%	-4.2
CCSc1nc2n(n1)C(c1ccc(Cl)cc1Cl)C(C(=O)Nc1ccccc1C)=C(C)N2 (configuration not stated)	2.6	0.3	-33.8*	0.1	-4.5%	-5.5
COC(=O)C1=C(C)N(Cc2ccccc2)C(=NCC(C)C)N[C@H]1c1cccc(F)c1	12.6	81.5*	-40.8*	5.3	0.5%	-5.3
